# Tgondii IFNg: T. gondii growth inhibition under IFN-gamma. Toxoplasma gondii growth in IFN-gamma-treated host cells; stronger effect = lower value. activity change, negative = inhibition, % (test concentration not listed). actives 3.8% (n = 69,000). AID 1259416; in the data active = activity change below about -70%, passing the limit was not always enough;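 note: host cells are HeLa cells infected with Toxoplasma gondii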
# A number is an active result; . = inactive. The full list was thinned out, with hits kept by preference.
SMILES,Tgondii IFNg
Cc1nc(CC(=O)N2CCC3(CC2)NC(=O)c2ccccc2N3)c(-c2ccccc2)s1,.
CN(C)C(=O)N1Cc2nc(C(=O)NCc3cccc(F)c3)oc2C1,.
Cc1ccccc1CN1CCC2(CCN(S(=O)(=O)Cc3ccccc3)C2)C1 (centres undefined),.
O=C(NC1CCC(n2cnnc2)CC1)c1ccc(Cn2ccnc2)o1 (centres undefined),.
CNC(=O)c1cc(=O)n(CC(=O)Nc2ccc(OC)cc2)c2ccccc12,.
OC(CCCc1ccccc1)(c1ccc(Cl)cc1)c1ccc(Cl)cc1,-80.0
CCOCC12CCCOC1CCN(C(=O)C1=CCCC1)C2 (centres undefined),.
O=C(Nc1cccnc1)N1CCC(Cc2cccc(Oc3ccc(C(F)(F)F)cn3)c2)CC1,-74
O=C(NCCSCc1ccco1)c1cnn(-c2ccccc2)c1C(F)(F)F,.
COc1ccc(OC)c(CNc2nc(-c3nnc(-c4cccc(Cl)c4)o3)nc3ccccc23)c1,-102.8
CSc1ccc(C2c3[nH]c4ccccc4c3CCN2C(=O)CCC2CCCC2)cc1 (centres undefined),-121.5
CCn1cc(C(CNC(=O)Nc2cccc(SC)c2)c2cccnc2)c2ccccc21 (centres undefined),-110.7
Cn1cc(CC(=O)NCc2cnn3ccccc23)c2ccccc21,.
NC(=O)NCC(=O)N1CCOC(Cc2ccccc2Cl)C1 (centres undefined),.
CCN1C(=O)CCc2cc(NC(=O)c3ccsc3)ccc21,.
Clc1ccccc1CNCc1ccccn1,.
CC1(C(=O)NCc2ccc(F)cc2F)CCN(C(=O)c2ccc(F)cc2)CC1,.
COc1ccc(S(=O)(=O)Nc2ccc3c(c2)C(=O)N([C@H](C)CO)C[C@@H](C)[C@H](CN(C)Cc2ccc(C(F)(F)F)cc2)OCCCC[C@@H](C)O3)cc1,-119.0
Cn1cc(CN2CCCC2CCNS(C)(=O)=O)cn1 (centres undefined),.
O=C(Cn1ncc2c(N3CCN(c4ccccn4)CC3)ncnc21)NCc1ccc(F)cc1Cl,.
CCc1ccc(NC(=O)c2c(O)c3cccnc3n(-c3ccc(F)cc3)c2=O)cc1,.
CCOC(=O)CNC(=O)N1CCc2onc(-c3cccc4ccccc34)c2C1,.
Clc1ccc(SCc2ccsc2-c2ncns2)cc1,-76.7
Cc1onc(-c2ccccc2)c1NC(=O)Nc1ccc(-n2ccc(C(F)(F)F)n2)cc1,.
S=C(NCc1ccccc1)Nc1ccc(Br)cc1,.
SMILES,Tgondii IFNg
COc1cc(OC)c(Nc2nc(-c3nnc(-c4ccc(C)cc4)o3)nc3ccccc23)cc1Cl,.
O=C(C1Cc2ccccc2C1)N1CCC(n2cc(C3CCCC3)nn2)CC1,.
Cn1ccnc1CN1CCC2(CC1)CN(S(C)(=O)=O)c1ccccc12,.
Brc1c(NC2=NCCN2)ccc2nccnc12,.
CS(=O)(=O)N1CC[C@@H](OCC2CC2)[C@@H]1Cc1ccncc1,.
O=C(Nc1ccccc1)[C@H]1C[C@@H]2CN(c3ncc(F)cn3)C[C@H]1O2,.
CN(Cc1ccccc1N1CCOCC1)C(=O)c1ccccc1Cn1cccn1,.
CCCc1ccc(C(=O)N2Cc3c(CN4CCCCC4)nn(C)c3C2)cc1,-79
CN(C(=O)C(C)(C)Oc1cc(C(F)(F)F)n(C)n1)c1ccccc1,.
COc1ccc(CN2CC3(COC(C(=O)NCc4cccc(OC)c4)C3)c3ccccc32)cc1 (centres undefined),.
CC1(C)C(=O)C=C[C@@]2(C)C1C=C[C@]1(C)C2CC[C@@]2(C)[C@H](c3ccoc3)OC(=O)[C@H]3O[C@]321 (some centres undefined),-85.7
O=c1c(N=Nc2ccccc2)c(-c2ccccc2)[nH]n1-c1ccccc1,.
CC(Oc1ccccc1-c1ccc(-c2ccn[nH]2)cc1)C(N)=O (centres undefined),.
Cc1noc(C)c1CC(=O)NC(C)c1cc(=O)[nH]c(N2CCC(C)CC2)n1 (centres undefined),.
CC(C)CN1CCn2c(COCc3cccnc3)nnc2C1,.
C[C@@H]1CN([C@@H](C)CO)C(=O)c2c(c3ccccc3n2C)-c2ccccc2CO[C@@H]1CN(C)C,.
O=C(O)c1ccc(-c2ccc3cc(O)c(C45CC6CC(CC(C6)C4)C5)cc3c2)cc1,.
c1ccc2c(N3CCN(Cc4cccc5nccnc45)CC3)ncnc2c1,.
O=C(c1cnc2ccccc2c1)N1CCC2(CC(=O)N(c3cccc(F)c3)C2)C1 (centres undefined),-74
Clc1cc2c(cc1-c1nccn1-c1ccc(Oc3nn[nH]n3)cc1)OCO2,.
CCOc1ccccc1C(=O)N1CCC2(CC1)Nc1ccc(Cl)cc1-n1cccc12,-103.9
Cc1ccsc1/C=N\NC(=O)c1ccc2c(c1)OCO2,.
Cc1cc(-c2cc3c(n(Cc4cccnc4)c2=O)CCN(C(=O)c2snnc2C)C3)ccc1F,.
CCCC(=O)N1CCc2c([nH]c3ccccc23)C1c1ccc(Cl)cc1 (centres undefined),-104.4
COc1ccc(-c2nc(CN(c3ccc(OC)cc3)S(=O)(=O)c3ccc(C)cc3)c(C)o2)cc1,.
COc1ccccc1CNc1nc(-c2nnc(-c3cccc(Cl)c3)o2)nc2ccccc12,.
c1ccc(-c2ccc(CN3CCCC(OCc4cccnc4)C3)cc2)nc1 (centres undefined),.
c1ccc(CN2CCN(c3ncnc4ccccc34)CC2)cc1,-86
Cc1ccc(-c2nc(Cn3nnc(C(=O)NCc4ccco4)c3C)c(C)o2)cc1,.

# Screens deposited in PubChem BioAssay by Broad Institute.
